This note sets out measurements from PubChem BioAssay (EPA / NIEHS).

The source made the active and inactive calls. Rule for the calls: active = hit-call score of the fitted dose curve at least 0.9, where 1 is the maximum; inactive = score below 0.9.

Read-out in assay [1]: Transforming growth factor beta 1 (TGFb1), TGFB1 (gene 7040)
The assay can be described thus: BSK_KF3CT_TGFb1: BioMAP Diversity Plus: KF3CT Assay for Transforming growth factor beta 1 (TGFb1) Biomarker Activity (AID 2283072). The following applies: primary human keratinocytes with fibroblasts; actives raise or lower the signal. Summed up:
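ELISA quantifies TGF-b1 at 24 h post-dose in a primary human skin co-culture of keratinocytes and fibroblasts, with gain or loss judged against DMSO. Parallel SRB total-protein staining flags overt cytotoxicity.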

Read-out in assay [2]: Matrix Metallopeptidase 9 (MMP9), MMP9 (gene 4318)
The assay can be described thus: BSK_KF3CT_MMP9: BioMAP Diversity Plus: KF3CT Assay for Matrix Metallopeptidase 9 (MMP9) Biomarker Activity (AID 2283074).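 For AC50: MMP9 protein level quantified by ELISA in the co-culture.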 As to conditions: primary human keratinocytes with fibroblasts; actives raise or lower the signal. Put shortly:
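ELISA read-out of MMP-9 at 24 h post-dosing in a co-culture of human skin keratinocytes and foreskin fibroblasts. Gain or loss of signal was fitted in both directions against DMSO.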

Read-out in assay [3]: urokinase plasminogen activator (uPA), PLAU (gene 5328)
The assay can be described thus: BSK_KF3CT_uPA: BioMAP Diversity Plus: KF3CT Assay for urokinase plasminogen activator (uPA) Biomarker Activity (AID 2283075). The following applies: primary human keratinocytes with fibroblasts; actives raise or lower the signal. Put shortly: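 Skin co-culture (keratinocytes + foreskin fibroblasts), human primary; 24 h post-dose; uPA by ELISA; gain/loss fit vs DMSO baseline.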

Read-out in assay [4]: CD40, CD40 (gene 958)
The assay can be described thus: BSK_LPS_CD40: BioMAP Diversity Plus: LPS Assay for CD40 Biomarker Activity (AID 2283076). The following applies: primary human HUVEC with PBMC; actives raise or lower the signal. Put shortly:
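Primary human umbilical vein endothelial cells co-cultured with peripheral blood mononuclear cells, LPS-stimulated, were dosed with chemical and read 24 h later. CD40 levels were measured by ELISA and fitted bidirectionally against DMSO as negative control and baseline.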

Read-out in assay [5]: E-selectin (Homo sapiens) (UniProt P16581)
The assay can be described thus: BSK_LPS_Eselectin: BioMAP Diversity Plus: LPS Assay for Eselectin Biomarker Activity (AID 2283077). The following applies: primary human HUVEC with PBMC; actives raise or lower the signal. Summed up:
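Human umbilical vein endothelial cells co-cultured with peripheral blood mononuclear cells under LPS stimulation; E-selectin measured by ELISA 24 h after chemical dosing. Activity fitted bidirectionally against DMSO as negative control and baseline.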

Read-out in assay [6]: Interleukin-8 (IL8), CXCL8 (gene 3576)
The assay can be described thus: BSK_LPS_IL8: BioMAP Diversity Plus: LPS Assay for Interleukin-8 (IL8) Biomarker Activity (AID 2283078). As to conditions: primary human HUVEC with PBMC; actives raise or lower the signal. Put shortly: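 Human umbilical vein endothelial cells co-cultured with PBMC were stimulated with LPS; IL-8 levels were measured by ELISA 24 h after chemical dosing. Activity was fitted bidirectionally against DMSO as negative control and baseline.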

Assay [7] is described as follows: BSK_LPS_SRB: Viability Assessment in the BioMAP Diversity Plus: LPS Assay (AID 2283079).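 Note: total protein by sulforhodamine B absorbance as a cytotoxicity measure; measured one day after compound addition.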 The following applies: primary human HUVEC with PBMC. Put shortly:
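Human umbilical vein endothelial cells co-cultured with PBMC (LPS system) were dosed for 24 h. Total protein was stained with 0.1% sulforhodamine B after 10% TCA fixation, read at 560 nm, and fitted bidirectionally against DMSO baseline.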

Read-out in assay [8]: Interleukin-1 alpha (IL1a), IL1A (gene 3552)
The assay can be described thus: BSK_LPS_IL1a: BioMAP Diversity Plus: LPS Assay for Interleukin-1 alpha (IL1a) Biomarker Activity (AID 2283080). The following applies: primary human HUVEC with PBMC; actives raise or lower the signal. Put shortly:
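Human umbilical vein endothelial cells co-cultured with peripheral blood mononuclear cells were LPS-stimulated and exposed to test chemicals for 24 h. IL-1 alpha was quantified by ELISA, with bidirectional curve fitting against DMSO as the negative control and baseline.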

Read-out in assay [9]: Monocyte Chemoattractant Protein-1 (MCP1), CCL2 (gene 6347)
The assay can be described thus: BSK_LPS_MCP1: BioMAP Diversity Plus: LPS Assay for Monocyte Chemoattractant Protein-1 (MCP1) Biomarker Activity (AID 2283081).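 For AC50: co-culture stimulated with LPS; secreted MCP-1 protein quantified by ELISA in culture supernatant.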 As to conditions: primary human HUVEC with PBMC; actives raise or lower the signal. Summed up: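 HUVEC plus PBMC co-culture (human primary cells, LPS system) exposed to test chemical for 24 h; MCP-1 measured by ELISA. Bidirectional curve fitting against DMSO baseline; parallel SRB total-protein staining flags overt cytotoxicity.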

Assay [10] is described as follows: BSK_LPS_PGE2: BioMAP Diversity Plus: LPS Assay for Prostaglandin E2 (PGE2) Biomarker Activity (AID 2283082).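 For AC50: secreted prostaglandin E2 measured by ELISA in LPS-stimulated co-culture.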 As to conditions: primary human HUVEC with PBMC; actives raise or lower the signal. Put shortly:
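PGE2 release measured by ELISA in an LPS-activated co-culture of human umbilical vein endothelial cells and peripheral blood mononuclear cells, read at 24 h post-dosing. DMSO served as baseline for bidirectional curve fitting.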

Read-out in assay [11]: Macrophage colony-stimulating factor (MCSF), CSF1 (gene 1435)
The assay can be described thus: BSK_LPS_MCSF: BioMAP Diversity Plus: LPS Assay for Macrophage colony-stimulating factor (MCSF) Biomarker Activity (AID 2283083). The following applies: primary human HUVEC with PBMC; actives raise or lower the signal. Put shortly:
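Human umbilical vein endothelial cells co-cultured with peripheral blood mononuclear cells were exposed to compound for 24 h. M-CSF levels were measured by ELISA, and bidirectional curve fitting used DMSO as the negative control and baseline.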

Read-out in assay [12]: Tissue Factor, F3 (gene 2152)
Description: BSK_LPS_TissueFactor: BioMAP Diversity Plus: LPS Assay for Tissue Factor Biomarker Activity (AID 2283084). As to conditions: primary human HUVEC with PBMC; actives raise or lower the signal. Summed up: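 Human umbilical vein endothelial cells co-cultured with peripheral blood mononuclear cells were dosed and stimulated with LPS. Cell-surface CD142 was quantified by ELISA at 24 h. Activity was fitted bidirectionally against DMSO baseline.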

Read-out in assay [13]: Tumor necrosis factor (Homo sapiens) (UniProt P01375)
Description: BSK_LPS_TNFa: BioMAP Diversity Plus: LPS Assay for Tumour Necrosis Factor alpha (TNFa) Biomarker Activity (AID 2283085).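 For AC50: TNFa protein level quantified by ELISA in the co-culture.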 The following applies: primary human HUVEC with PBMC; actives raise or lower the signal. Summed up:
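TNFa was quantified by ELISA in LPS-activated co-cultures of human endothelial cells and PBMC, 24 h post-dosing. Both increases and decreases versus DMSO were fitted.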

Read-out in assay [14]: Vascular cell adhesion molecule 1 (VCAM1), VCAM1 (gene 7412)
The assay can be described thus: BSK_LPS_VCAM1: BioMAP Diversity Plus: LPS Assay for Vascular cell adhesion molecule 1 (VCAM1) Biomarker Activity (AID 2283086). The following applies: primary human HUVEC with PBMC; actives raise or lower the signal. Summed up:
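VCAM-1 quantified by ELISA in an LPS-activated co-culture of human endothelial cells and peripheral blood mononuclear cells, read 24 h post-treatment. Fitted in both directions versus DMSO; parallel SRB staining flags overt cytotoxicity.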

Read-out in assay [15]: CD40, CD40 (gene 958)
The assay can be described thus: BSK_SAg_CD40: BioMAP Diversity Plus: SAg Assay for CD40 Biomarker Activity (AID 2283088). As to conditions: primary human HUVEC with PBMC; actives raise or lower the signal. Summed up:
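Human umbilical vein endothelial cells co-cultured with PBMC; CD40 levels measured by ELISA with fluorescence read-out 24 h after chemical dosing. Gain or loss of signal fitted bidirectionally against DMSO baseline.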

Read-out in assay [16]: CD69, CD69 (gene 969)
Description: BSK_SAg_CD69: BioMAP Diversity Plus: SAg Assay for CD69 Biomarker Activity (AID 2283089). As to conditions: primary human HUVEC with PBMC; actives raise or lower the signal. Put shortly:
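Primary human vascular co-culture (umbilical vein endothelium with peripheral blood mononuclear cells) exposed to test chemical for 24 h. CD69 levels quantified by fluorescence ELISA; DMSO served as negative control for bidirectional fitting.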

Read-out in assay [17]: Monocyte Chemoattractant Protein-1 (MCP1), CCL2 (gene 6347)
Description: BSK_SAg_MCP1: BioMAP Diversity Plus: SAg Assay for Monocyte Chemoattractant Protein-1 (MCP1) Biomarker Activity (AID 2283090). As to conditions: primary human HUVEC with PBMC; actives raise or lower the signal. Put shortly: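 Values derive from bidirectional fitting of ELISA-measured MCP1 against DMSO controls. Readings were taken 24 h after dosing human vascular endothelial cells co-cultured with peripheral blood mononuclear cells under superantigen stimulation.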

Read-out in assay [18]: E-selectin (Homo sapiens) (UniProt P16581)
Description: BSK_SAg_Eselectin: BioMAP Diversity Plus: SAg Assay for Eselectin Biomarker Activity (AID 2283091). As to conditions: primary human HUVEC with PBMC; actives raise or lower the signal. Put shortly:
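HUVEC co-cultured with PBMC, compound dosed then read at 24 h; E-selectin measured by ELISA. Activity fitted bidirectionally against DMSO as negative control and baseline.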

Read-out in assay [19]: CD38, CD38 (gene 952)
Description: BSK_SAg_CD38: BioMAP Diversity Plus: SAg Assay for CD38 Biomarker Activity (AID 2283087). As to conditions: primary human HUVEC with PBMC; actives raise or lower the signal. Put shortly: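 CD38 quantified by ELISA (fluorescence) in a superantigen-activated endothelial cell–PBMC co-culture at 24 h post-dose. Activity fitted in both directions relative to DMSO; parallel SRB and Alamar Blue cytotoxicity read-outs.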

Tumor necrosis factor (Homo sapiens), sequence (P01375 whole entry, looked up): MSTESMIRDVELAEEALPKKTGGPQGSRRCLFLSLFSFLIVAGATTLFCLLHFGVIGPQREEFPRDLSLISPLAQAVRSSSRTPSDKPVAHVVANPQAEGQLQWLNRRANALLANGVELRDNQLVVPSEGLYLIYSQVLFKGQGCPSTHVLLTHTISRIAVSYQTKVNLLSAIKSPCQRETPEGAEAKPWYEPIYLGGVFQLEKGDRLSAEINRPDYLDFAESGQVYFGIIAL
E-selectin (Homo sapiens), sequence (P16581 whole entry, looked up): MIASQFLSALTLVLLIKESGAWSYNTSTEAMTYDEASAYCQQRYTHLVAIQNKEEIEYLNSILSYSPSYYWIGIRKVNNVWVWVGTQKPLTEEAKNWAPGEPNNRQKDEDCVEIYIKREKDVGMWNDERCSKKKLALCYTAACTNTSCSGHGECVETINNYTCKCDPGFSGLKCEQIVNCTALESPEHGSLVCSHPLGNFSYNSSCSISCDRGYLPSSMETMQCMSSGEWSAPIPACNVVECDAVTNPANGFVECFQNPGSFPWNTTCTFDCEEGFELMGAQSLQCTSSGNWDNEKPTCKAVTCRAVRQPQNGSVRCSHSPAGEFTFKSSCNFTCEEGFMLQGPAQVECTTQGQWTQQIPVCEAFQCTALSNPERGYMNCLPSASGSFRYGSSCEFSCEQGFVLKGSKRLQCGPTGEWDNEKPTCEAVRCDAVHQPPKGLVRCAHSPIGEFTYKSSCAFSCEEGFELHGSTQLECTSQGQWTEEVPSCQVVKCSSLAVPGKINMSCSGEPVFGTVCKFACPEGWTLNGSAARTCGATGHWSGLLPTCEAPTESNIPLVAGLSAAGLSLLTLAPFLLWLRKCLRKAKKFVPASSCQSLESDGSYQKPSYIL

For `COC(=O)c1c(C(F)F)nc(C(F)(F)F)c(C2=NCCS2)c1CC(C)C`, the result in assay [1], in assay [2], in assay [3], in assay [5], in assay [6] and in assay [8] was inactive. Besides, the outcome in assay [9], in assay [12], in assay [14], in assay [16] and in [17] was inactive. Moreover, the AC50 is 7.78 µM (active) in assay [4]; 31.9 µM (active) in assay [7]; 12.2 µM (active) in [10]; 14.3 µM (active) in [11]; 8.66 µM (active) in assay [13]; 24 µM (active) in [15]. In addition, the AC50 in assay [18] was 20 µM (active).
In the case of `CCOP(=S)(OCC)Oc1nc(Cl)n(C(C)C)n1`, the outcome in assay [1], in assay [2], in assay [3], in [4], in assay [5] and in assay [6] was inactive. Also, the result in [7], in assay [8], in assay [9], in [11], in [12] and in assay [13] was inactive. The result in assay [14], in [15], in assay [17] and in assay [18] was inactive. The AC50 in assay [10] was 14.1 µM (active).
Take `COCc1cnc(C2=NC(C)(C(C)C)C(=O)N2)c(C(=O)O)c1` (stereo unspecified): the result in [1], in assay [2], in assay [3], in assay [4], in assay [5] and in [6] was inactive. Further, the outcome in assay [7], in [8], in [9], in assay [10], in assay [11] and in assay [12] was inactive. The result in assay [13], in assay [14], in assay [15], in [17] and in assay [18] was inactive.
In the case of `Cc1ccc(N=CN(C)C=Nc2ccc(C)cc2C)c(C)c1`, the result in assay [1] was inactive. Besides, the half-maximal activity concentration (AC50) in [2] is 31.3 µM (active); in assay [3] it was 26.9 µM (active); in assay [4] it was 29.5 µM (active); in assay [5] it was 31.1 µM (active); in assay [6], 33.6 µM (active); in assay [7], 31.7 µM (active). The AC50 was 30.2 µM (active) in [8]; 31.7 µM (active) in assay [9]; 11.6 µM (active) in assay [10]; 32.6 µM (active) in assay [11]; 32.6 µM (active) in [12]; 33.6 µM (active) in assay [13]. Also, the AC50 in [14] is 26.6 µM (active); in [19], 29.1 µM (active); in assay [15] it was 31.9 µM (active); in [17], 30.9 µM (active); in assay [18], 26.5 µM (active).
Regarding `CC(C)N1C(=O)N(c2ccccc2)CSC1=NC(C)(C)C`, the result in assay [1] and in assay [3] was inactive. Also, the AC50 in assay [2] is 31.6 µM (active); in assay [4], 28.2 µM (active); in assay [5], 30.6 µM (active); in assay [6] it was 17.1 µM (active); in assay [7] it was 34 µM (active); in [8], 30.6 µM (active). Moreover, the AC50 in [9] was 30.5 µM (active); in [10] it was 33.2 µM (active); in assay [11], 18.9 µM (active); in [12], 32.6 µM (active); in assay [13] it was 32.1 µM (active); in assay [14], 31.6 µM (active). In addition, the AC50 is 30.7 µM (active) in assay [19], 33.4 µM (active) in assay [15], 34.5 µM (active) in assay [17] and 27.3 µM (active) in assay [18].
Take `CO/N=C(/C1=NOCCO1)c1ccccc1Oc1ncnc(Oc2ccccc2Cl)c1F`: the outcome in [1], in [3], in assay [8], in [10], in assay [12] and in assay [13] was inactive. In [14], the result was inactive. In addition, the AC50 in [2] is 30.6 µM (active); in [4] it was 13 µM (active); in assay [5] it was 15.2 µM (active); in assay [6], 20 µM (active); in [7], 11.4 µM (active); in assay [9], 22.1 µM (active). Moreover, the AC50 in assay [11] is 19.2 µM (active); in assay [19], 22.3 µM (active); in assay [15], 14.9 µM (active); in [17] it was 27.2 µM (active); in [18] it was 12.7 µM (active).

As usually defined, the AC50 is the concentration at which the activity in the assay is half-maximal.
